The full ranking holds about 16,000 sequences; the median of “rpm ratio (pull-down/input)” is about 0.5, and the highest 2% start at about 5.5. Only a selection was taken, and the highest values are over-represented in it overall.
molecular target: T1, MBP-FoxP3dN (Mus musculus, UniProt Q99JB6 188-423); assay: PD-seq (MBP pull-down with sequencing); 20 mM Tris-HCl pH 7.5, 100 mM NaCl, 1.5 mM MgCl2, 0.4 uM protein, 0.1 uM dsDNA library, 30 min, room temperature, amylose pull-down; high values mean tight binding; conditions: protein: recombinant; tags: His6-MBP; chain copies: 2; dsDNA, one strand shown
T1 sequence: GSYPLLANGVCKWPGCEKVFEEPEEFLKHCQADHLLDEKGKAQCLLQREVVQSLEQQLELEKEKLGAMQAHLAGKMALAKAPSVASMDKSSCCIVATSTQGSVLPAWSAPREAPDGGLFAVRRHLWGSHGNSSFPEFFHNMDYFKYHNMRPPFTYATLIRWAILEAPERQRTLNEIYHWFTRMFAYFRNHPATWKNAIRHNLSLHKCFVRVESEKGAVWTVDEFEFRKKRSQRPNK
Outline: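 Binding is given as reads-per-million enrichment, pull-down over input, with replicates pooled. The bait was an N-terminus-lacking mouse FoxP3 or FoxP1 fragment with a His6-MBP tag, expressed in E. coli and used at 0.4 µM with 0.1 µM Klenow-filled degenerate double-stranded DNA library for 30 min at room temperature in Tris pH 7.5 buffer with NaCl and MgCl2. Amylose resin pull-down with three washes was followed by proteinase K release, PCR barcoding and Illumina sequencing.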

Sequence | binding signal
GATGATTGTTCTCCCAGCTGATGAATTTCGGTGCTCGAGTAAACAAATTTTCCTAATCTTTCTGTTCAAGCGCCATCTAC | 0.541 RPM ratio (pull-down/input)
GATGATTGTTCTCCCAGCTGATGAATTTCGTCAATCGAGTAAACAAATTTTCCTAATCTTTCTGTTCAAGCGCCATCTAC | 0.411 RPM ratio (pull-down/input)
GATGATTGTTCTCCCAGCTGATGAATTGTACTTTTCGAGTAAACAAATTTTCCTAATCTTTCTGTTCAAGCGCCATCTAC | 0.551 RPM ratio (pull-down/input)
GATGATTGTTCTCCCAGCTGATGAATTTGTTTCCTCGAGTAAACAAATTTTCCTAATCTTTCTGTTCAAGCGCCATCTAC | 5.92 RPM ratio (pull-down/input)
GATGATTGTTCTCCCAGCTGATGAATTCGAGATATCGAGTAAACAAATTTTCCTAATCTTTCTGTTCAAGCGCCATCTAC | 0.404 RPM ratio (pull-down/input)
GATGATTGTTCTCCCAGCTGATGAATTTCGTCCCTCGAGTAAACAAATTTTCCTAATCTTTCTGTTCAAGCGCCATCTAC | 0.799 RPM ratio (pull-down/input)
GATGATTGTTCTCCCAGCTGATGAATTCAAACATTCGAGTAAACAAATTTTCCTAATCTTTCTGTTCAAGCGCCATCTAC | 1.12 RPM ratio (pull-down/input)
GATGATTGTTCTCCCAGCTGATGAATTTTTGTACTCGAGTAAACAAATTTTCCTAATCTTTCTGTTCAAGCGCCATCTAC | 0.489 RPM ratio (pull-down/input)
GATGATTGTTCTCCCAGCTGATGAATTCTTCGCATCGAGTAAACAAATTTTCCTAATCTTTCTGTTCAAGCGCCATCTAC | 0.708 RPM ratio (pull-down/input)
GATGATTGTTCTCCCAGCTGATGAATTATGCAACTCGAGTAAACAAATTTTCCTAATCTTTCTGTTCAAGCGCCATCTAC | 6.6 RPM ratio (pull-down/input)
GATGATTGTTCTCCCAGCTGATGAATTCTCATGTTCGAGTAAACAAATTTTCCTAATCTTTCTGTTCAAGCGCCATCTAC | 0.416 RPM ratio (pull-down/input)
GATGATTGTTCTCCCAGCTGATGAATTAGACTTGTCGAGTAAACAAATTTTCCTAATCTTTCTGTTCAAGCGCCATCTAC | 0.529 RPM ratio (pull-down/input)
GATGATTGTTCTCCCAGCTGATGAATTTTGTTTATCGAGTAAACAAATTTTCCTAATCTTTCTGTTCAAGCGCCATCTAC | 7.19 RPM ratio (pull-down/input)
GATGATTGTTCTCCCAGCTGATGAATTGATGACATCGAGTAAACAAATTTTCCTAATCTTTCTGTTCAAGCGCCATCTAC | 1.05 RPM ratio (pull-down/input)
GATGATTGTTCTCCCAGCTGATGAATTCTGCAGCTCGAGTAAACAAATTTTCCTAATCTTTCTGTTCAAGCGCCATCTAC | 2.66 RPM ratio (pull-down/input)
GATGATTGTTCTCCCAGCTGATGAATTCCTGAAATCGAGTAAACAAATTTTCCTAATCTTTCTGTTCAAGCGCCATCTAC | 0.237 RPM ratio (pull-down/input)
GATGATTGTTCTCCCAGCTGATGAATTGTTTGGGTCGAGTAAACAAATTTTCCTAATCTTTCTGTTCAAGCGCCATCTAC | 4.43 RPM ratio (pull-down/input)
GATGATTGTTCTCCCAGCTGATGAATTTGCATCCTCGAGTAAACAAATTTTCCTAATCTTTCTGTTCAAGCGCCATCTAC | 7.55 RPM ratio (pull-down/input)

Sequence | binding signal
GATGATTGTTCTCCCAGCTGATGAATTTATTCTGTCGAGTAAACAAATTTTCCTAATCTTTCTGTTCAAGCGCCATCTAC | 0.533 RPM ratio (pull-down/input)
GATGATTGTTCTCCCAGCTGATGAATTGGCATCTTCGAGTAAACAAATTTTCCTAATCTTTCTGTTCAAGCGCCATCTAC | 4.07 RPM ratio (pull-down/input)
GATGATTGTTCTCCCAGCTGATGAATTATTTCATTCGAGTAAACAAATTTTCCTAATCTTTCTGTTCAAGCGCCATCTAC | 0.381 RPM ratio (pull-down/input)
GATGATTGTTCTCCCAGCTGATGAATTTATTATGTCGAGTAAACAAATTTTCCTAATCTTTCTGTTCAAGCGCCATCTAC | 5.83 RPM ratio (pull-down/input)
GATGATTGTTCTCCCAGCTGATGAATTTTTTTGTTCGAGTAAACAAATTTTCCTAATCTTTCTGTTCAAGCGCCATCTAC | 0.472 RPM ratio (pull-down/input)
GATGATTGTTCTCCCAGCTGATGAATTTAGCCATTCGAGTAAACAAATTTTCCTAATCTTTCTGTTCAAGCGCCATCTAC | 4.73 RPM ratio (pull-down/input)
GATGATTGTTCTCCCAGCTGATGAATTTATCGAATCGAGTAAACAAATTTTCCTAATCTTTCTGTTCAAGCGCCATCTAC | 0.374 RPM ratio (pull-down/input)
GATGATTGTTCTCCCAGCTGATGAATTTTGTTAGTCGAGTAAACAAATTTTCCTAATCTTTCTGTTCAAGCGCCATCTAC | 6.69 RPM ratio (pull-down/input)
GATGATTGTTCTCCCAGCTGATGAATTTAGCGCCTCGAGTAAACAAATTTTCCTAATCTTTCTGTTCAAGCGCCATCTAC | 1.56 RPM ratio (pull-down/input)
GATGATTGTTCTCCCAGCTGATGAATTTCCATTTTCGAGTAAACAAATTTTCCTAATCTTTCTGTTCAAGCGCCATCTAC | 0.295 RPM ratio (pull-down/input)
GATGATTGTTCTCCCAGCTGATGAATTTTGTTTTTCGAGTAAACAAATTTTCCTAATCTTTCTGTTCAAGCGCCATCTAC | 7.43 RPM ratio (pull-down/input)
GATGATTGTTCTCCCAGCTGATGAATTTTATTATTCGAGTAAACAAATTTTCCTAATCTTTCTGTTCAAGCGCCATCTAC | 5.53 RPM ratio (pull-down/input)
GATGATTGTTCTCCCAGCTGATGAATTCTCTGTATCGAGTAAACAAATTTTCCTAATCTTTCTGTTCAAGCGCCATCTAC | 0.441 RPM ratio (pull-down/input)
GATGATTGTTCTCCCAGCTGATGAATTATTCATCTCGAGTAAACAAATTTTCCTAATCTTTCTGTTCAAGCGCCATCTAC | 0.399 RPM ratio (pull-down/input)
GATGATTGTTCTCCCAGCTGATGAATTTCTTGCGTCGAGTAAACAAATTTTCCTAATCTTTCTGTTCAAGCGCCATCTAC | 0.535 RPM ratio (pull-down/input)
GATGATTGTTCTCCCAGCTGATGAATTGGATCCGTCGAGTAAACAAATTTTCCTAATCTTTCTGTTCAAGCGCCATCTAC | 0.219 RPM ratio (pull-down/input)
GATGATTGTTCTCCCAGCTGATGAATTTACCTCCTCGAGTAAACAAATTTTCCTAATCTTTCTGTTCAAGCGCCATCTAC | 0.573 RPM ratio (pull-down/input)
